# The supplement of paper PMC6658780
# Structures can show the parent of a compound that is named as a salt. ± gives the standard deviation of the averaged measurements.
# Tests used:
# [1] = test system: Klebsiella pneumoniae KPC-119; experiment: percent growth inhibition of drug alone vs DMSO control; higher = more growth inhibition; details: antibiotic (0.125x MIC): none (0.1% DMSO)
# [2] = test system: Klebsiella pneumoniae KPC-119; experiment: percent growth inhibition of drug + antibiotic vs DMSO control; higher = more growth inhibition
# [3] = antibiotic (0.125x MIC): colistin, 20 µM
# [4] = antibiotic (0.125x MIC): colistin, 7 µM
# [5] = antibiotic (0.125x MIC): meropenem, 7 µM
SMILES,percent growth inhibition of drug alone ([1]; 7 µM) [%],percent growth inhibition of drug alone ([1]; 20 µM) [%],"percent growth inhibition [2, 3] [%]","percent growth inhibition [2, 4] [%]","percent growth inhibition [2, 5] [%]"
CC1=C(/C=C/C(C)=C/C=C/C(C)=C/C(=O)O)C(C)(C)CCC1 [Retinoic acid],1.08 ± 2.4,0.222 ± 2,-10.3 ± 2.1,–,–
CN1CCN(c2c(F)cc3c(=O)c(C(=O)O)cn4c3c2SCC4)CC1 [Rufloxacin],14.6 ± 2.5,83.22 ± 0.72,93.89 ± 0.36,96.6 ± 3.1,–
CC(Cc1cccc(C(F)(F)F)c1)NCCOC(=O)c1ccccc1 (centres undefined) [Benfluorex],1.43 ± 3,-0.224 ± 0.36,4.58 ± 2.8,–,–
Cc1cc(C(C)(C)CC(C)(C)C)ccc1OCCOCC[N+](C)(C)Cc1ccccc1 [Methyl benzethonium chloride],-1.94 ± 2.4,-2.28 ± 0.9,–,22 ± 6.4,–
CC1CCc2c(N3CCC(O)CC3)c(F)cc3c(=O)c(C(=O)O)cn1c23 (centres undefined) [Nadifloxacin],6.2 ± 4.4,36 ± 4.7,98.1 ± 1.5,82.4 ± 20,–
CCCCC(CC)CNC(=N)NC(=N)NCCCCCCNC(=N)NC(=N)NCC(CC)CCCC (centres undefined) [Alexidine dihydrochloride],–,–,–,–,99.739 ± 0.078
CC1COc2c(N3CCN(C)CC3)c(F)cc3c(=O)c(C(=O)O)cn1c23 (centres undefined) [Ofloxacin],–,–,–,–,96.7 ± 3.1
